PubChem BioAssay (NCATS)
Inconclusive results are not listed. Active and inactive are the calls of the source. Calls come from the whole dose curve; as a rule, active = well fitted curve in the direction sought with a large enough effect; inconclusive = small, poorly fitted or top-dose-only effect, or another doubt; inactive = no such curve, though single readings can be large; an effect the other way counts as inactive or inconclusive.

How the values were obtained:
[1] = tested on: CRL-7250; assay: Cytotoxic Profiling of Annotated Libraries Using Quantitative High-Throughput Screening (AID 1296008); settings: Five cell lines viability, CellTiter-Glo ATP luminescence, 48-72 h; max response: active compounds read low; note: nearly all actives have a fitted effect of over 60% in size; for max response: % is set by controls: 0 for no effect and ±100 for the full control effect
Procedure, shortened: (§1)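 Cells exposed to compounds for 48 or 72 hr at 37 degrees Celsius. Viability read as ATP-coupled luminescence with CellTiter-Glo after 10 min at room temperature.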

[2] = tested on: HEK293; assay: as above; settings: Five cell lines viability, CellTiter-Glo ATP luminescence, 48-72 h; max response: active compounds read low
Procedure, shortened: as §1

[3] = tested on: HaCat; assay: as above; settings: Five cell lines viability, CellTiter-Glo ATP luminescence, 48-72 h; max response: active compounds read low
Procedure, shortened: as §1

[4] = tested on: KB-3-1; assay: as above; settings: Five cell lines viability, CellTiter-Glo ATP luminescence, 48-72 h; max response: active compounds read low
Procedure, shortened: as §1

[5] = tested on: NIH3T3; assay: as above; settings: Five cell lines viability, CellTiter-Glo ATP luminescence, 48-72 h; max response: active compounds read low
Procedure, shortened: as §1

[6] = tested on: HACAT; assay: qHTS assay to identify novel small-molecules to repurpose for Merkel cell carcinoma treatment (AID 1296009); settings: MCC and control cell lines, CellTiter-Glo viability, 72 h; at 44.8 µM (top of the series) unless noted; note: nearly all actives have a fitted effect of over 60% in size
Procedure, shortened: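 Cells were treated for 72 hr at 37 degree celsius with compounds in 8- or 11-point dose response. Viability was read by CellTiter-Glo luminescence, normalized to no-cell (cytotoxicity) and DMSO controls.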

[7] = tested on: C33A; assay: Primary qHTS to identify gynecologic anti-cancer compounds using libraries of approved drugs and bioactive compounds (AID 1345084); settings: Gynecologic cancer cell panel viability, ATPlite luminescence, 48 h; series mostly up to 57.5 µM; note: % is set by controls: 0 for no effect and ±100 for the full control effect; nearly all actives have a fitted effect of over 55% in size
Procedure, shortened: (§2)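 Cell viability after 48 h drug treatment, ATPlite luminescence readout; five doses.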

[8] = tested on: CAOV3; assay: as above; settings: Gynecologic cancer cell panel viability, ATPlite luminescence, 48 h; series mostly up to 57.5 µM
Procedure, shortened: as §2

[9] = tested on: CASKI; assay: as above; settings: Gynecologic cancer cell panel viability, ATPlite luminescence, 48 h; series mostly up to 57.5 µM
Procedure, shortened: as §2

[10] = tested on: Es-2; assay: as above; settings: Gynecologic cancer cell panel viability, ATPlite luminescence, 48 h; series mostly up to 57.5 µM
Procedure, shortened: as §2

[11] = tested on: HeLa; assay: as above; settings: Gynecologic cancer cell panel viability, ATPlite luminescence, 48 h; series mostly up to 57.5 µM
Procedure, shortened: as §2

[12] = tested on: Hek293T; assay: as above; settings: Gynecologic cancer cell panel viability, ATPlite luminescence, 48 h, control line for the selectivity index; series mostly up to 57.5 µM
Procedure, shortened: as §2

[13] = tested on: JEG-3; assay: as above; settings: Gynecologic cancer cell panel viability, ATPlite luminescence, 48 h; series mostly up to 57.5 µM
Procedure, shortened: as §2

O=C(OCC1OC(Oc2ccc(O)cc2COC(=O)C2(O)C(O)CCC(=O)C2OC(=O)C2C=CCC2)C(OC(=O)C2C=CCC2)C(O)C1O)C1C=CCC1 (stereo unspecified)
inactive: max response [1] -0.0328% | max response [2] -10.5% | outcome [3] | max response [4] 6.15% | max response [5] 3.99% | outcome [6] inactive [at 17.4 µM] | Potency [7] | Potency [8] | outcome [9] | Potency [10] | Potency [11] | Potency [12] | Potency [13]

CCC(C)/C=C(C)/C=C/C1=CC2=C(Cl)C(=O)C(C)(OC(C)=O)C(=O)C2=CN1CCCCC(N)C(=O)O (stereo unspecified)
inactive: max response [1] -2.74% | max response [2] 3.25% | outcome [3] | outcome [4] | max response [5] 3.52% | outcome [6] inactive [at 17.4 µM] | Potency [7] | Potency [8] | outcome [9] | Potency [10] | Potency [11] | Potency [12] | Potency [13]

CC12CC(O)C(O)C=C1c1cc(O)cc(O)c1C(=O)O2 (stereo unspecified)
inactive: max response [1] -7.12% | max response [2] -7.31% | outcome [3] | outcome [4] | outcome [5] | outcome [6] | Potency [7] | Potency [8] | outcome [9] | Potency [10] | Potency [11] | Potency [12] | Potency [13]

CC1(C)CC[C@]2(C(=O)OC3OC(CO)C(O)C(O)C3O)CC[C@]3(C)C(=CCC4[C@@]5(C)C[C@@H](O)[C@H](OC6OC(C(=O)O)C(O)C(O)C6O)C(C)(C)C5CC[C@]43C)[C@@H]2C1 (stereo partly specified)
inactive: max response [1] 2.21% | max response [2] 3.34% | outcome [3] | max response [4] 7.37% | max response [5] -4.63% | outcome [6] inactive [at 9.27 µM] | activity change, negative = cytotoxicity [7] 5.49% [at 11.6 µM] | activity change, negative = cytotoxicity [8] -8.39% [at 11.6 µM] | activity change, negative = cytotoxicity [9] 3.29% [at 11.6 µM] | activity change, negative = cytotoxicity [10] -0.905% [at 11.6 µM] | activity change, negative = cytotoxicity [11] 5.76% [at 11.6 µM] | activity change, negative = cytotoxicity [12] -2.17% [at 11.6 µM] | activity change, negative = cytotoxicity [13] 17.5% [at 11.6 µM]

COC(=O)C1=COC(OC2OC(CO)C(O)C(O)C2O)C2C(C)C(OC(C)=O)C(OC(=O)c3ccccc3)C12 (stereo unspecified)
inactive: max response [1] -19.7% | max response [2] -48.1% | outcome [3] | outcome [4] | max response [5] -45.7% | outcome [6] inactive [at 17.4 µM] | Potency [7] | Potency [8] | outcome [9] | Potency [10] | Potency [11] | Potency [12] | Potency [13]

CC1CC(=O)C2=C(O1)OC1(C)CCC3C(C)(C)C4OC4C(=O)C3(C)C1C2 (stereo unspecified)
inactive: outcome [1] | max response [2] 1.32% | outcome [3] | outcome [4] | max response [5] -0.441% | outcome [6] | Potency [7] | Potency [8] | outcome [9] | Potency [10] | Potency [11] | Potency [12] | Potency [13]

Oc1ccccc1-c1cc(-c2ccccc2F)[nH]n1
inactive: max response [1] 3.55% | max response [2] 4.01% | outcome [3] | max response [4] -0.368% | max response [5] 3.17% | outcome [6] | Potency [7] | Potency [8] | outcome [9] | Potency [10] | Potency [11] | Potency [12] | Potency [13]

Cc1cc(OCCN2CCOCC2)nn1-c1ccc2ccccc2c1
inactive: max response [1] -11.2% | max response [2] -15.6% | outcome [3] | max response [4] -10.7% | max response [5] 2.01% | outcome [6] | Potency [7] | Potency [8] | outcome [9] | Potency [10] | Potency [11] | Potency [12] | Potency [13]

N[C@@H](CC(=O)Nc1ccc(Oc2cc(F)c(F)cc2Br)cc1)C(=O)O
inactive: max response [1] -23% | max response [2] -28.9% | outcome [3] | max response [4] -3.53% | max response [5] 0.0129% | outcome [6] | Potency [7] | Potency [8] | outcome [9] | Potency [10] | Potency [11] | Potency [12] | Potency [13]

CC1=C2C[C@@]3(C)C(CCC[C@@H]3C)C(O)C2(O)OC1=O (stereo partly specified)
inactive: max response [1] -37.7% | max response [2] -7.76% | outcome [3] | max response [4] -14% | max response [5] -21.1% | outcome [6] | Potency [7] | Potency [8] | outcome [9] | Potency [10] | Potency [11] | Potency [12] | Potency [13]

O=C(c1c2ccccc2cc2ccccc12)N1CCC(N2CCC[C@@H](C(=O)N3CCOCC3)C2)CC1
inactive: max response [1] 2.01% | max response [2] -10.6% | outcome [3] | outcome [4] | max response [5] -3.13% | outcome [6] | Potency [7] | Potency [8] | outcome [9] | Potency [10] | Potency [11] | Potency [12] | Potency [13]

CCCO[C@@H]1O[C@H](CO)[C@@H](O)[C@H](O)[C@H]1O[C@@H]1OC[C@@H](O)[C@H](O)[C@H]1O
inactive: max response [1] 1.31% | max response [2] -4.21% | outcome [3] | max response [4] 9.26% | max response [5] -1.11% | outcome [6] | Potency [7] | Potency [8] | outcome [9] | Potency [10] | Potency [11] | Potency [12] | Potency [13]
